A selection: hits, their analogues and other compounds. The true share with any hit is near 2.5%.
Anesthetic bind = qHTS Assay for Identification of Novel General Anesthetics. apoferritin/1-aminoanthracene competitive binding, fluorescence. Potency, µM (series often up to 77.5 µM), most hits filed as inhibitors. 0.074% of 350,000 active; also: nearly all actives have a fitted effect of over 20% in size
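Probe: 1-aminoanthracene (50% saturated, PBS). Protein: horse-spleen apoferritin, 10 uM. Incubation: 10 min, room temperature. Detection: 380 nm excitation, 535 nm emission. Analysis: normalized response, four-parameter Hill.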
TrxR1 substrate = qHTS Assay for Substrates of Mammalian Selenoprotein Thioredoxin Reductase 1 (TrxR1): qHTS. Thioredoxin reductase 1, cytoplasmic (Rattus norvegicus), O89049. purified TrxR1 substrate turnover, NADPH consumption readout. Potency, µM (doses to about 114 µM). 0.01% of 390,000 active; also: nearly all actives have a fitted effect of over 50% in size
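Rat TrxR1, dispensed at 90 nM, was prereduced with 400 uM NADPH (final) for 5 min at ~22 deg C, then incubated with compound 15 min before 400 uM selenite. A first-read NADPH fluorescence drop versus no-compound background flagged substrates.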
TrxR1 inh = qHTS Assay for Inhibitors of Mammalian Selenoprotein Thioredoxin Reductase 1 (TrxR1): qHTS | recombinant rTrxR1, NADPH fluorescence consumption, selenite substrate | Potency, µM (titrated, usually from 114 µM), usual class: inhibitors | 1% of 390,000 active | AID 588453, 2011; also: nearly all actives have a fitted effect of over 65% in size
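Rat TrxR1 (90 nM in the dispensed reagent) was pre-reduced with 400 uM NADPH for 5 min at room temperature, then incubated with compound for 15 min. After 400 uM selenite was added, NADPH fluorescence (Ex 340/Em 450 nm) was followed for 8 min.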
ClpP mod = qHTS Assay for Activators of ClpP; ATP-dependent Clp protease proteolytic subunit (Bacillus subtilis (strain 168)), P80244; purified B. subtilis ClpP, FRET peptide cleavage, 20 min; Potency, µM (titrated, usually from 57.5 µM); 1.9% of 340,000 active; AID 651965, 2013; active = well fitted falling curve with a large enough effect; inconclusive = small, poorly fitted or top-dose-only effect; inactive = no such curve, though single readings can be large or run the other way; also: the source files actives as falling curves though it sought activators and does not explain the sign; nearly all actives have a fitted effect of over 65% in size
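FRET quenching reversal measured ClpP activation: 10 microg/mL B. subtilis ClpP at pH 8 with the FRET-FV decapeptide, read at 430 nm after 320 nm excitation. The 20-min minus 0-min signal was scaled between DMSO/no-enzyme wells and ADEP (5.8 microM final).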
miR-21 reporter = qHTS Assay for Modulators of miRNAs and/orActivators of miR-21. HeLa miR-21 FLuc reporter, luciferase, 48 h. 340,000 tested, under 10 active. Potency, µM (top dose mostly 38.3 µM), usual class: activators;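 also: miR-21 action dims this reporter so a rising signal means less miR-21 action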
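Using DMEM plus 10% FBS, HeLa miR-21-FLuc cells are incubated with test compounds (final up to about 40uM) for 48 hours; firefly luciferase signal is then imaged following reagent-mediated lysis.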
Each line names hits and unclear results; the compound was inactive in the other large screens. Unless noted, calls follow the shape of the dose curve; as a rule, active = well fitted curve in the direction sought with a large enough effect; inconclusive = small, poorly fitted or top-dose-only effect, or another doubt; inactive = no such curve, though single readings can be large; an effect the other way counts as inactive or inconclusive.

CCOc1ncccc1C(=O)Nc1ccc(Cl)c(S(=O)(=O)N2CCCC2)c1	Anesthetic bind inconclusive
CCC(C(=O)Nc1cc(OC)ccc1OC)n1c(C)c2cnn(-c3ccccc3)c(=O)c2c1C (configuration not stated)	none
COC(=O)c1oc2ccc(OC)cc2c1N	ClpP mod 15.8µM
CCOc1ccc(C(=O)Nc2ccc(-c3nc4cc(C)ccc4o3)cc2)cc1	none
O=C(CCl)NC(=O)NC12CC3CC(CC(C3)C1)C2	Anesthetic bind inconclusive, TrxR1 inh 14.1µM
O=C(Cc1ccccc1)Nc1cc(-c2nc3cc(Cl)ccc3o2)ccc1Cl	none
COc1ccc(C(=O)Nc2cc3c(cc2N2CCCCC2)n(C)c(=O)n3C)cc1OC	none
COc1ccc(OCc2nnc(NC(=O)Nc3ccc(F)cc3)s2)cc1	none
CCN(C(=O)Cc1ccccc1OC)c1nnc(-c2ccncc2)s1	none
CC(C)CCNC(=O)CSCc1cnn(-c2ccccc2)c1-n1cccc1	none
COc1cc2c(cc1OC)-c1cc(NCc3ccccn3)nc(=O)n1CC2	ClpP mod 28.2µM
CC(C)(C)n1nnnc1C(c1cc2cc3c(cc2[nH]c1=O)OCCO3)N1CCSCC1 (configuration not stated)	ClpP mod 25.1µM
CSc1ccc(CCNC(=O)Cn2ncn3c(cc4ccccc43)c2=O)cc1	ClpP mod 20µM
Cc1ccc(SC(CC(=O)c2ccc(C)cc2)C(=O)O)cc1 (configuration not stated)	TrxR1 inh 40µM
Cc1cc(NCCCN(C)C)n2nc(-c3cccs3)cc2n1	ClpP mod 28µM
CN(C)c1ccc2c(-c3ccccc3)c3ccc(=[N+](C)C)cc-3oc2c1	none (no result: TrxR1 substrate, TrxR1 inh, ClpP mod, miR-21 reporter)
COc1ccc(Br)cc1S(=O)(=O)Nc1cc(-c2cn3ccccc3n2)ccc1C	ClpP mod 18µM
CC(=O)CC1OC(=O)C(Br)=C1NCc1ccccc1 (configuration not stated)	TrxR1 inh 14µM, miR-21 reporter inconclusive
O=C(NC(=S)Nc1ccc(S(=O)(=O)N2CCCCC2)cc1)c1cccs1	TrxR1 inh inconclusive, ClpP mod inconclusive
COCc1cc(Sc2ccc(Cl)cc2)nc(C)n1	none
CN(Cc1ccccc1)c1ccc(/C=C/c2sc3ccccc3[n+]2C)cc1	none (no result: Anesthetic bind, miR-21 reporter)
CCCCCCCCN1[C@@H](CC(=O)O)c2ccc(/C=C/C(=O)O)cc2S1(=O)=O	none (no result: Anesthetic bind, miR-21 reporter)
Cc1c(C)n(CC(O)CN2CCCCC2)c2ccccc12 (configuration not stated)	ClpP mod 32µM
CCOc1ccc(S(=O)(=O)N2Cc3ccccc3CC2C(=O)Nc2ccc(NC(C)=O)cc2)cc1 (configuration not stated)	none
CCc1c(C)c2ccc(OCC(=O)OC)cc2oc1=O	ClpP mod 14µM
CC1(C)CC(=O)c2cc(OCC(=O)N3CCCCCC3)ccc2O1	ClpP mod 28µM
Cc1ccccc1Nc1c(-c2ccc(Br)o2)nc2ccc(Cl)cn12	ClpP mod 28µM
O=c1c(C(c2ccc(Br)cc2)c2c(O)nc3n(c2=O)CCCS3)c(O)nc2n1CCCS2	TrxR1 substrate inconclusive, TrxR1 inh 7.1µM (no result: ClpP mod)
CCOC(=O)Nc1oc2ccccc2c(=O)c1C	ClpP mod 5µM
CCCC(=O)Nc1ccc(-c2nc3cc(C)ccc3o2)cc1	ClpP mod 40µM
Cc1ccc2[nH]c3c(N4CCN(Cc5ccccc5)CC4)ncnc3c2c1	ClpP mod inconclusive, miR-21 reporter inconclusive
Cc1ccc(N2C(=O)C(CN3CCCCC3)C2c2ccccc2)cc1 (configuration not stated)	ClpP mod 16µM
Cc1ccccc1C(=O)Nc1cccc(C(=O)OCc2cc(=O)n3c(C)csc3n2)c1	none
CSc1nc(SCCO)c2sc3nc(-c4ccco4)c4c(c3c2n1)CC(C)(C)OC4	Anesthetic bind inconclusive, TrxR1 inh 56µM
COc1ccc2oc(C(=O)OC(C)C(=O)NC3(C#N)CCCCC3)c(C)c2c1 (configuration not stated)	ClpP mod 25.1µM (no result: Anesthetic bind, miR-21 reporter)
CCCS(=O)(=O)Nc1cc2c(cc1NCc1ccccc1)n(C)c(=O)n2C	none
O=C(Cc1ccccc1)Nc1ccc2oc(-c3cccnc3)nc2c1	ClpP mod 28µM
Cc1cc(C)c2c(n1)nn1c(NCCCN(C)C)cc(C)nc21	TrxR1 inh inconclusive
O=C(C[n+]1cccc(Br)c1)c1cc(Cl)ccc1Cl	TrxR1 inh 11µM (no result: Anesthetic bind, miR-21 reporter)
O=C(CCS(=O)(=O)c1ccccc1)N1CCN(c2cccc(C(F)(F)F)c2)CC1	TrxR1 inh 79µM (no result: ClpP mod)
COC(CN(C(=O)CCl)C(C(=O)NC1CCCCC1)c1ccc(C)cc1)OC (configuration not stated)	TrxR1 inh 40µM
N#CC(C(=O)NC1CCCCC1)=C1CCCCCC1	ClpP mod 15.8µM
COc1cc2c(cc1OC)-c1cc(NC3CC3)nc(=O)n1CC2	none
CCC(=NCc1ccccc1)C1=C(O)C(C(=O)OC)C(C)(C)CC1=O (configuration not stated)	ClpP mod 3.2µM
COc1cc(C(=O)Nc2c(C(=O)Nc3ccccc3F)oc3ccccc23)cc(OC)c1OC	none
CC(=O)Nc1ccc(S(=O)(=O)N(C)c2ccccc2)cc1	Anesthetic bind inconclusive
COc1cc2c(cc1OC)-c1cc(NC3CCCCCCC3)nc(=O)n1CC2	Anesthetic bind inconclusive, ClpP mod inconclusive
O=C(Cn1c(=O)n(Cc2ccco2)c(=O)c2sc3ccccc3c21)Nc1ccc(F)cc1F	ClpP mod inconclusive
Cc1ccc(C(=O)Nc2cc3c(cc2N2CCCCC2)n(C)c(=O)n3C)cc1	none
N#Cc1c(-c2ccc(Br)cc2)nc2n(c1=O)CCCS2	none
CC(=O)Nc1ccc2nc(NC(=O)COc3ccccc3C)sc2c1	none
CCc1ccc2nc(NC(=O)CCCc3cccs3)sc2c1	ClpP mod 13µM
Cc1ccccc1-n1nc(CO)c(C(=O)NCc2cccs2)n1	none
COc1ccc(S(=O)(=O)NNC(=O)c2cc3c4ccccc4n(C)c3s2)cc1	ClpP mod 35µM
COc1cccc2sc(Nc3nc4ccc(NC(C)=O)cc4s3)nc12	ClpP mod 1.12µM
COC(=O)C(NC(=O)COc1ccccc1)(Nc1nc2c(s1)CCCC2)C(F)(F)F (configuration not stated)	TrxR1 inh 32µM
CCSc1ncc(Cl)c(C(=O)Nc2ccc(S(=O)(=O)N(C)c3ccccc3)cc2)n1	none
